Bioassay records: PubChem BioAssay, Johns Hopkins Ion Channel Center
Shown are actives, neighbours in structure and some others; about 2.3% of the full set was active somewhere.
TMEM16A act: activates or potentiates the mouse TMEM16A chloride channel. HEK293 TMEM16A/YFP-H148Q/I152L, iodide quench fluorescence; active compounds read low. B-score at 10 µM. 340,000 tested, 0.3% active;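 active means fluorescence-ratio B-score plate-corrected deviation score at least 3 library SD below zero, with starting fluorescence score within 5 deviations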;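 further: channel opened by trigger with iodide after compound preincubation; score built on the fluorescence ratio of max minus min over baseline; more negative score means more quench and so TMEM16A activation or potentiation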
ANO1 block: mouse TMEM16A channel inhibition, primary screen; HEK293 TMEM16A/YFP iodide influx fluorescence, ionomycin; Q8BHY3; normalized B-score (activity score, 25-100; higher = stronger inhibition) at 10 µM; 310,000 tested, 1.2% active;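 active means ratio plate-corrected score three or more library SD toward inhibition, starting fluorescence score within five deviations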;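 further: score derived from kinetic fluorescence span divided by baseline fluorescence per well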
CHT inh: inhibits the human high affinity choline transporter. Q9GZV3. CHT-expressing cells, membrane potential dye, choline response; active compounds read low. AID 488975. B-score at 10 µM. 310,000 tested, 0.86% active;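 active means B-score over 3 SD under the library average, and starting fluorescence ratio not unusually high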;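 further: choline stimulus applied at its EC90 after an EC20 pre-addition; B-score computed on integrated fluorescence ratio after choline addition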
CHT allo act: human CHT allosteric activation; Q9GZV3; CHT-expressing cells, membrane potential dye, choline EC20; active compounds read high; LV-AA mutant CHT in HEK293 cells; B-score at 10 µM; 310,000 tested, 0.49% active; AID 488977;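 active means initial fluorescence not abnormally high and integrated response B-score, plate-corrected, over 3 SD above library mean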
CHT block conf: human CHT inhibition, confirmatory screen; CHT activity remaining % of control (active compounds read low), % at 10 µM; AID 493221; CHT-expressing cells, choline membrane potential dye; LV-to-AA substituted CHT, HEK293 cells; shares compounds with CHT inh; 2,400 tested, 70% active;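 active means choline transporter activity left, mean of duplicates at 10 µM, below buffer-only control mean minus 3 SD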;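 further: depolarization triggered by choline at its EC90 following an EC20 pre-addition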
HEK293 MPD ctr: CHT inhibitor counter-screen hit in parental HEK293 cells; shares compounds with CHT inh; membrane potential dye, choline response; active = decrease or increase beyond buffer ±3SD; membrane potential ratio readout (active if shifted either direction beyond buffer ±3SD; no single direction) at 10 µM; 2,400 tested, 4% active; AID 493222;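 further: parental cells lack the transporter so any hit is non-specific; ratio is peak minus trough fluorescence over baseline after EC90 choline challenge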
Numbers stand for hits.

`CCN(CC)CCOCCn1c(C)ccc1C` gave TMEM16A act inactive.
Cc1cc(C)nc(NC(=O)c2ccc(C)c([N+](=O)[O-])c2)n1 was read as TMEM16A act inactive, ANO1 block inactive, CHT inh inactive and CHT allo act inactive.
CCN(C(=O)COC(=O)Cc1c[nH]c2ccccc12)c1c(N)n(Cc2ccccc2)c(=O)[nH]c1=O was read as TMEM16A act inactive, ANO1 block inactive, CHT inh inactive and CHT allo act inactive.
For COc1ccc(S(=O)(=O)N2CCN(CCc3ccccc3)CC2)c(OC)c1 the results were TMEM16A act inactive, ANO1 block inactive, CHT inh -5.5, CHT allo act inactive, CHT block conf 48% and HEK293 MPD ctr inactive.
`CCC(C(=O)NC(C)CCc1ccccc1)n1nc(C)n2c(cc3occc32)c1=O` (configuration not stated) gave TMEM16A act inactive, ANO1 block inactive, CHT inh -11.3, CHT allo act inactive, CHT block conf inactive and HEK293 MPD ctr -8.54.
Screening COc1ccc(C(=O)CSc2nnc(-c3ccco3)n2C)cc1 returned TMEM16A act inactive, ANO1 block inactive, CHT inh -5.4, CHT allo act inactive, CHT block conf inactive and HEK293 MPD ctr inactive.
CC(=O)c1ccc(OCCCC(=O)Nc2cc(S(=O)(=O)N(C)C)ccc2C)cc1 was read as TMEM16A act inactive, ANO1 block inactive, CHT inh inactive and CHT allo act inactive.
For Nc1ccc(C2(c3ccc(N)cc3)C(=O)Nc3ccccc32)cc1 the results were TMEM16A act inactive, ANO1 block inactive, CHT inh -13.7, CHT allo act inactive, CHT block conf -27.5% and HEK293 MPD ctr 8.97.
O=C(C1CCCN(c2ncnc3c2nc2n3CCCCC2)C1)N1CCN(c2ccc(Cl)cc2)CC1 (configuration not stated) was read as TMEM16A act inactive, ANO1 block inactive, CHT inh -7.8, CHT allo act inactive, CHT block conf 40.5% and HEK293 MPD ctr inactive.
For CC(=O)Nc1ccccc1NC(=O)C/C(C)=N/NC(=O)c1cccnc1 the results were TMEM16A act inactive, ANO1 block inactive, CHT inh inactive and CHT allo act inactive.
`O=C(CC(=O)c1c(F)cccc1Cl)c1ccccc1O` gave TMEM16A act inactive, ANO1 block inactive, CHT inh -5.6, CHT allo act inactive, CHT block conf 46% and HEK293 MPD ctr inactive.
Screening COc1ccc(C2SCC(=O)N2CCc2ccc(OC)c(OC)c2)cc1 (configuration not stated) returned TMEM16A act inactive, ANO1 block inactive, CHT inh -6, CHT allo act inactive, CHT block conf 43% and HEK293 MPD ctr inactive.
Cc1ccc(-c2cc(C(=O)N3N=C(C(F)F)CC3(O)C(F)F)c3ccccc3n2)cc1C (configuration not stated) was read as TMEM16A act inactive, ANO1 block inactive, CHT inh inactive and CHT allo act inactive.
Screening CN1/C(=C\C(=O)COC(=O)CNC(=O)c2ccccc2F)C(C)(C)c2ccccc21 returned TMEM16A act inactive, ANO1 block inactive, CHT inh inactive and CHT allo act inactive.
`O=C(OCCCOc1ccc(F)cc1)c1ccc(O)cc1O` gave TMEM16A act inactive, ANO1 block inactive, CHT inh -6, CHT allo act inactive, CHT block conf 49% and HEK293 MPD ctr inactive.
`Cc1cc(NC(=O)COC(=O)C2CCN(C(=O)c3ccc(Cl)cc3)CC2)no1` gave TMEM16A act inactive, ANO1 block inactive, CHT inh inactive and CHT allo act inactive.
Cc1cc(SCC(=O)Nc2ccc3[nH]c(=O)[nH]c3c2)nc2ccccc12 was read as TMEM16A act inactive.
For O=C(NC1CCC1)C1CCC(=O)N(Cc2ccccc2F)C1 (configuration not stated) the results were TMEM16A act inactive, ANO1 block inactive, CHT inh inactive and CHT allo act inactive.
Screening COc1ccc(S(=O)(=O)Nc2c(O)ccc3ccccc23)cc1OC returned TMEM16A act inactive, ANO1 block inactive, CHT inh inactive and CHT allo act inactive.
